The text below walks through data of PubChem BioAssay (NCATS).

Structures are written as SMILES. Several values for one entry are separate records, joined by “and”; a condition that tells them apart may be missing. Identical values can stand only once. Results filed as inconclusive are left out. Activity calls are given as the source filed them. Calls follow the shape of the full dose curve.

The nature of experiment [1]: Cytotoxicity counterscreen for inhibitors of SARS-CoV-2 cell entry (AID 1645845). Also: nearly all actives have a fitted effect of over 50% in size. As to activity change, negative = cytotoxicity: % is scaled to controls: 0 for no effect and ±100 for the full control effect. The conditions noted are these: outcome: dose series up to 57.1 µM unless noted. An outline of the steps:
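ATP-content luminescence (ATPLite 1step, 15 min RT) read after 48 h compound exposure of Expi293F cells stably expressing human ACE2; normalized to cells-only wells and media-only wells.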

Experiment [2] is described as follows: Primary qHTS to identify inhibitors of SARS-CoV-2 cell entry (AID 1645846). Also: nearly all actives have a fitted effect of over 45% in size. Particulars: SARS-CoV-2 pseudovirus cell entry assay, luminescence; activity change, negative = inhibition: at 57.1 µM (top of the series) unless noted. An outline of the steps:
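Luminescence readout (Bright-Glo luciferase) 48 h after pseudoparticle addition. HEK293-ACE2 cells, 1500/well; compound pre-incubation 1 h; Normalized to spike PP and bald PP.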
A general note: Quantitative high-throughput screening tests each substance at several concentrations.
Potency is read from the fitted curve at half-maximal effect.

In the case of `O=c1ncccn1[C@@H]1O[C@H](CO)[C@@H](O)[C@H]1O`, the Potency entry in experiment [1] and in experiment [2] was “inactive” in each case.

`Oc1ccc(Nc2nc(-c3ccc(Cl)cc3)cs2)cc1`: the Potency entry in experiment [1] was “inactive”. The Potency in experiment [2] was 28.2 µM (active).

Turning to `COC(=O)[C@H]1[C@@H](O)[C@@]2(O)c3c(OC)cc(O[C@@H]4O[C@@H]([C@@H](O)CO)CO[C@H]4OC)cc3O[C@@]2(c2ccc(OC)cc2)[C@@H]1c1ccccc1`, the Potency result in experiment [1] and in experiment [2] was “inactive” in each case.

Take `CC(Nc1ncnc2nc[nH]c12)c1cc2cccc(Cl)c2c(=O)n1-c1ccccc1` (stereo not given): the Potency entry in experiment [1] was “inactive”. For the same compound, the activity change, negative = inhibition in experiment [2] was -36.2%.

Consider `C[C@@H]1CCN(C(=O)N2CCCC2)C[C@@H]1N(C)c1ncnc2[nH]ccc12`, for which the Potency entry in experiment [1] and in experiment [2] was “inactive” in each case.

In the case of `CC(=O)N1CCN(c2ccc(NC(=O)Cc3cnc(-c4ccnc(F)c4)c(C)c3)nc2)CC1`, the Potency entry in experiment [1] was “inactive”. In addition, the activity change, negative = inhibition in experiment [2] stood at 0.388%.

On to `O=C(/C=C/c1ccc(CN(CCO)CCc2c[nH]c3ccccc23)cc1)NO`, for which, in experiment [1], the Potency entry was “inactive”. The activity change, negative = inhibition in experiment [2] was -7.55%.

In the case of `O=C(COCC(=O)N1CCN(C(c2ccccc2)c2ccccc2)CC1)Nc1ccc(Cl)cc1C(=O)O`, in experiment [1], the Potency entry was “inactive”. For the same compound, in experiment [2], the activity change, negative = inhibition was -0.414%.

As for `CC(C)Cc1ccc([C@@H](C)C(=O)NS(C)(=O)=O)cc1`, the Potency entry in experiment [1] was “inactive”. Besides, in experiment [2], the activity change, negative = inhibition is 3.55%.

On to `CC(C)(CNC(=O)c1cccc(-c2noc(C(F)(F)F)n2)c1)c1coc(-c2ccccc2)n1`, for which, in experiment [1], the Potency entry was “inactive”. In addition, in experiment [2], the activity change, negative = inhibition is -6.95%.

As to `COc1cccc(-c2c(C)n(Cc3c(F)cccc3C(F)(F)F)c(=O)n(C[C@H](NCCCC(=O)O)c3ccccc3)c2=O)c1F`, the Potency entry in experiment [1] is “inactive”. For the same compound, the activity change, negative = inhibition in experiment [2] is -17.5% and -28.9%.

`CCO[C@@H]1OC(=O)C[C@@H]1NC(=O)[C@@H]1CCCN1C(=O)[C@@H](NC(=O)c1ccc(N)c(Cl)c1)C(C)(C)C`: the Potency result in experiment [1] is “inactive”. Moreover, the activity change, negative = inhibition in experiment [2] is -14.2%.

Consider `C[C@H](Nc1nc(N[C@H](C)C(F)(F)F)nc(-c2cccc(Cl)n2)n1)C(F)(F)F`, for which, in experiment [1], the Potency result is “inactive”. Besides, the activity change, negative = inhibition in experiment [2] is -8.78%.

As to `Cc1c(F)ccc(C(=O)Nc2cc([N+](=O)[O-])ccc2N2CCN(C)CC2)c1Cl`, the Potency result in experiment [1] was “inactive”. In experiment [2], the activity change, negative = inhibition was -18.7%.

Take `CN(CCO)C1CCN(c2ccc(Nc3ncc4c5ccnc(F)c5n(C5CCCC5)c4n3)nc2)CC1`: the Potency result in experiment [1] is “inactive”. Further, the activity change, negative = inhibition in experiment [2] was -15.6% [at 27.1 µM].

For the compound `COCCNc1cc(NC(=O)N2CCCc3cc(CN4CCN(C)CC4=O)c(C=O)nc32)ncc1C#N`, in experiment [1], the activity change, negative = cytotoxicity was 2.9% [at 11.3 µM] (inactive). Further, the activity change, negative = inhibition in experiment [2] is -9.55% [at 11.3 µM].

Regarding `COc1cc2nc(-c3cc(F)ccc3O)nc(N[C@@H]3CNC[C@H]3C(C)(C)O)c2cc1OC`, the results for the Potency in experiment [1] and in experiment [2] were 3.98 µM (active) and 5.01 µM (active), respectively.

For `COc1cc2c(Nc3ccc(Cl)c(Cl)c3F)ncnc2cc1OCC1C[C@@H]2CN(C)C[C@@H]2C1` (stereo not given in full), the Potency was 31.6 µM (active) in experiment [1] and 15.8 µM (active) in experiment [2].

Regarding `COc1cc2nccc(Oc3ccc(NC(=O)c4cn(C(C)C)c(=O)n(-c5ccc(F)cc5)c4=O)cc3F)c2cc1OC`, the Potency result in experiment [1] and in experiment [2] was “inactive” each time.

As for `C#Cc1cccc(Nc2ncnc3cc4c(cc23)OCCOCCOCCO4)c1`, the Potency result in experiment [1] was “inactive”. Moreover, the activity change, negative = inhibition in experiment [2] was -13.8%.

Turning to `O=C(Nc1ccc(-c2ccnc(Nc3ccc(N4CCOCC4)cc3)n2)cc1)C1CCCN1` (stereo not given), in experiment [1], the Potency entry is “inactive”. Also, the activity change, negative = inhibition in experiment [2] was -3.33%.

In the case of `Cn1cc(-c2c[nH]c3ncnc(N4CCOCC4)c23)cn1`, the Potency result in experiment [1] is “inactive”. The activity change, negative = inhibition in experiment [2] was -0.441%.

Regarding `O=C(Nc1nccs1)C(c1cc(F)ccc1O)N1Cc2ccccc2C1=O` (stereo not given), the Potency entry in experiment [1] was “inactive”. Moreover, the activity change, negative = inhibition in experiment [2] was -14.9%.

For the compound `CCC(=O)NC[C@H](Cc1ccc(OCCc2nc(-c3ccccc3)oc2C)cc1)N/C(C)=C\C(=O)c1ccc(C(F)(F)F)cc1`, the Potency result in experiment [1] was “inactive”. The activity change, negative = inhibition in experiment [2] is -18.7%.

Turning to `C=CC(=O)Nc1cc(N2CCN(CC)CC2)ccc1Nc1cc(N(C)C(=O)Nc2c(Cl)c(OC)cc(OC)c2Cl)ncn1`, the Potency result in experiment [1] was “inactive”. Moreover, the activity change, negative = inhibition in experiment [2] is -6.15%.

Consider `Cc1nc(NC(=O)N2CCC[C@H]2C(N)=O)sc1-c1csc(C(C)(C)C)n1`, for which the Potency result in experiment [1] and in experiment [2] was “inactive” in each case.

Turning to `C[C@]12CCCN1CC1=NNC(=O)c3cc(F)cc4[nH]c2c1c34`, in experiment [1], the Potency entry is “inactive”. Also, in experiment [2], the activity change, negative = inhibition is -15.3%.

Consider `CNc1nc(Nc2cnn([C@H]3CCN(C4COC4)C[C@@H]3F)c2Cl)ncc1C(F)(F)F`, for which the Potency entry in experiment [1] and in experiment [2] was “inactive” each time.

For the compound `Clc1cc2c(NC3CCCC3)nnc(-c3ccncc3)c2cc1Cl`, the Potency entry in experiment [1] and in experiment [2] was “inactive” throughout.

Regarding `N[C@@H]1CN(c2c(F)cc3c(=O)c(C(=O)O)cn([C@@H]4C[C@@H]4F)c3c2Cl)CC12CC2`, the Potency entry in experiment [1] was “inactive”. The activity change, negative = inhibition in experiment [2] is -5.2%.
